Laboratory results from PubChem BioAssay AID449762 (Southern Research Specialized Biocontainment Screening …, 2010).
About 1,900 (0.58%) of roughly 330,000 compounds were called active. Roughly 4% stayed inconclusive and do not appear here. No stated cut-off is given here; in the data, inconclusive means inhibition above about 70% without an active follow-up result; inactive means below that. A selection follows. Potency and affinity values are given separately.

test: M. tuberculosis growth inhibition, HTS (AID 449762);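 further: bacterial growth assessed after seven days of incubation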; conditions: M. tuberculosis H37Rv growth inhibition, 7H9 media; at 25 µM; hits give high values

Row | SMILES | inhibition
1 | CCCCN(CC)C(=O)CSc1nc2ccccc2c(=O)n1CC1COc2ccccc2O1 (stereo not given) | 15% (inactive)
2 | O=C(NCc1cccc(Cl)c1)c1cc(=O)[nH]c2ccccc12 | -6.18% (inactive)
3 | CCOC(=O)CN(C#N)c1nc(C)cc(C)n1 | -0.56% (inactive)
4 | COC(=O)CN(C#N)c1nc(OC)nc(N(C)C)n1 | 9.53% (inactive)
5 | O=C(COC(=O)c1ccccc1)Nc1cc(S(=O)(=O)N2CCCCCC2)ccc1Cl | -13% (inactive)
6 | CCN1C(=O)[C@@H]2[C@@H](c3ccc(-c4ccc(C(C)=O)cc4)c(OC)c3)N3CCC[C@@]3(C(=O)OC)[C@@H]2C1=O | 18.4% (inactive)
7 | CC(=O)C[C@H](O)CC(=O)[C@H]1OC(=O)CCCCCCc2ccccc21 | 4.94% (inactive)
8 | CC1(C)CC(=O)C2=C(C1)Nc1ccccc1[S@]2=O | 1.12% (inactive)
9 | COc1ccc(C2=NCCc3cc(OC)c(OC)cc32)cc1OC | 4.26% (inactive)
10 | COc1ccc(CC2(CO)CCN(C/C=C/c3ccccc3OC)CC2)cc1 | 50.6% (inactive)
11 | OCC1(Cc2ccccc2Cl)CCN(C/C=C/c2ccccc2)CC1 | 2.72% (inactive)
12 | Cc1ccc(-n2nc(CC#N)c(C#N)c2N)cc1Cl | -3.34% (inactive)
13 | Cc1ccc2[nH]c(O)c(N=O)c2c1 | -3.5% (inactive)
14 | O=Nc1c(O)[nH]c2ccc(F)cc12 | -7.36% (inactive)
15 | O=C(CSc1cccc[n+]1[O-])Nc1cccc(Oc2ccccc2)c1 | 2.29% (inactive)
16 | O=C(C1CC(=O)N(c2ccc3c(c2)OCCO3)C1)N1CCN(Cc2ccccc2F)CC1 (stereo not given) | -2.42% (inactive)
17 | COc1cccc2sc3ccc(C#Cc4ccc(N)cc4)cc3c(=O)c12 | 39.9% (inactive)
18 | COc1cccc2sc3ccc(C#CC4(O)CCCCC4)cc3c(=O)c12 | 47.6% (inactive)
19 | COc1ccc(S(=O)(=O)Cc2ccc(C(=O)N3CCN(C4CCCCC4)CC3)o2)cc1 | -3.99% (inactive)
20 | COc1ccc(NC(=O)c2ccc(CNc3c(NC4CCCCC4)c(=O)c3=O)cc2)c(OC)c1 | -5.88% (inactive)
21 | CCOc1ccccc1NC(=O)c1ccccc1N(C)S(C)(=O)=O | -4.2% (inactive)
22 | COc1ccc(C2C(C#N)=C(N)N(Nc3ccccc3)C3=C2C(=O)CC(C)(C)C3)cc1C (stereo not given) | -5.96% (inactive)
23 | COc1ccc(C2C(C#N)=C(N)N(N(C)C)C3=C2C(=O)CC(C)(C)C3)cc1OC (stereo not given) | 7.78% (inactive)
24 | CSc1ccccc1OCc1cc(C(=O)NC(C)CCn2cccn2)no1 (stereo not given) | -15.6% (inactive)

Row | SMILES | inhibition
25 | Cc1cc(C)n(C(=O)c2ccc([N+](=O)[O-])cc2Cl)n1 | 5.54% (inactive)
26 | Cc1cc(C)n(C(=O)c2ccc([N+](=O)[O-])cc2N)n1 | -4% (inactive)
27 | Cc1nc([N+](=O)[O-])cn1CC(=O)c1ccc(Br)cc1 | 4.4% (inactive)
28 | CC(C)C(=O)c1cn(CC(=O)NCc2ccc3c(c2)OCO3)c2ccccc12 | -5.3% (inactive)
29 | CS(=O)(=O)n1nc(-c2cccnc2)nc1NCc1ccccc1 | 0.47% (inactive)
30 | CC(=O)n1nc(-c2ccccc2)nc1NCc1ccc(N(C)C)cc1 | 0.39% (inactive)
31 | CCN(CC)CC(=O)NCC1(c2ccccc2)CCCC1 | -3.12% (inactive)
32 | O=C(O)C1C2C=CC(C2)C1C(=O)Nc1ccc(C(=O)N2CCCCC2)cc1 (stereo not given) | 1.87% (inactive)
33 | CCOC(=O)C(=O)N=Nc1c(O)n(C)c2ccccc12 | 1.87% (inactive)
34 | COc1cccc(N=Nc2c(=O)[nH]n3c(C)cc(C)nc23)c1 | 0.98% (inactive)
35 | Cc1cc(C)n2[nH]c(=O)c(N=Nc3ccccc3)c2n1 | 4.19% (inactive)
36 | Cc1c(C(=O)N2CCN(C(=O)c3ccccc3)CC2)oc2ccc(F)cc12 | -0.86% (inactive)
37 | COc1ccc(/C=C/C(=O)c2oc3ccc(F)cc3c2C)cc1 | 10.9% (inactive)
38 | CC(=O)c1ccc(OCC(=O)Nc2cccc(S(=O)(=O)N3CCCC3)c2)cc1 | -6.55% (inactive)
39 | COc1cc(NC(=O)c2cccs2)c(C(=O)OCC(=O)NCc2ccccc2)cc1OC | -0.2% (inactive)
40 | O=C(COC(=O)c1cccs1)NCc1ccco1 | -0.65% (inactive)
41 | COc1cccc(CN(C)C(=O)c2ccc3c(=O)n4c(nc3c2)CCC4)c1OC | 1.09% (inactive)
42 | COc1ccc(COC(=O)c2ccc3c(=O)n4c(nc3c2)CCC4)cc1F | 3.8% (inactive)
43 | C[C@H](NC(=O)C1CCN(S(=O)(=O)c2ccccc2)CC1)C(=O)NCc1ccc(Cl)cc1Cl | -1.33% (inactive)
44 | O/C(=C\Sc1nnc(Cc2ccccc2)o1)c1ccc(Br)cc1 | 8.01% (inactive)
45 | O/C(=C\Sc1nnc(Cc2ccccc2)o1)c1ccc(F)cc1 | 7.63% (inactive)
46 | CCC(C)(C)NC(=O)C(c1ccncc1)N(C(=O)c1sc(C)nc1C)c1ccc(C)cc1 (stereo not given) | 3.84% (inactive)
47 | COc1cc(/C=N\NC(=O)c2ccc(Cl)cc2)ccc1Oc1ccc([N+](=O)[O-])cn1 | -6.52% (inactive)
48 | Cc1nc2ccccc2n1CCc1ccccc1 | -2.95% (inactive)

Row | SMILES | inhibition
49 | Cc1cccc(-n2c(N)c(-c3nc4ccccc4n3C)c3nc4ccccc4nc32)c1 | 1.57% (inactive)
50 | CNC(=O)CS(=O)(=O)CC(=O)Nc1cc(OC(C)C)c(Cl)cc1Cl | -5.55% (inactive)
51 | O=C(OC(C(=O)Nc1ccc(Cl)c(C(F)(F)F)c1)c1ccccc1)C1=COCCO1 (stereo not given) | 45.5% (inactive)
52 | O=C(Cc1ccccc1)Nc1nccs1 | -6.19% (inactive)
53 | COC(=O)CCC(=O)Nc1nccs1 | 5.49% (inactive)
54 | CCn1c(SCC(=O)Nc2nc(C)c(C)s2)nnc1-c1cccnc1 | -1.86% (inactive)
55 | CC1=NC(C(F)(F)F)(C(F)(F)F)C(C#N)=C(C)N1 | -4.27% (inactive)
56 | C=CCn1cccc(C(=O)Nc2ccc(SC)cc2)c1=O | -0.65% (inactive)
57 | O=C(c1ccccc1)c1nn(-c2ccccc2)c(=O)cc1C(F)(F)F | 13.9% (inactive)
58 | O=C(c1cccc(Cl)c1)c1nn(-c2ccccc2)c(=O)cc1C(F)(F)F | -1.58% (inactive)
59 | CCCCNC(=O)c1c(C)cc(=O)oc1C | -6.73% (inactive)
60 | Oc1ccccc1C1Nc2cccc3cccc(c23)N1 | 6.02% (inactive)
61 | Clc1cccc(Cl)c1C1Nc2cccc3cccc(c23)N1 | 14.4% (inactive)
62 | O=C(CSc1nnnn1-c1ccc(F)cc1F)Nc1ccccc1F | -0.25% (inactive)
63 | CC(=O)NC1=NN(C(C)=O)C(c2ccc(F)cc2)S1 (stereo not given) | -2.18% (inactive)
64 | Cc1cc(=O)oc(C)c1C(=O)NCc1cccnc1 | -7.02% (inactive)
65 | Cc1onc(-c2ccccc2)c1C(=O)NCc1cccnc1 | -1.76% (inactive)
66 | COc1ccc(-c2cc(C(=O)N/N=C(\C)c3cccnc3)c3cc(C)ccc3n2)cc1OC | -3% (inactive)
67 | CCc1nnc(NC(=O)c2ccc(S(=O)(=O)N3CCCC3)cc2)s1 | -0.36% (inactive)
68 | O=C(O)CSc1cccc[n+]1[O-] | -0.1% (inactive)
69 | CN(C(=O)CSc1cccc[n+]1[O-])c1ccccc1 | -7.05% (inactive)
70 | O=C(CSc1cccc[n+]1[O-])N1CCCCCC1 | -7.02% (inactive)
71 | [O-][n+]1ccccc1SCc1ccccc1 | -3.14% (inactive)
72 | CN(C(=O)CS(=O)(=O)c1cn(CC(=O)N2CCCCC2)c2ccccc12)c1ccccc1 | -2.32% (inactive)

Row | SMILES | inhibition
73 | O=C(O)C1(P(=O)(c2ccccc2)c2ccccc2)CCCC1 | 0.37% (inactive)
74 | CN(C)CCCNC(=S)N(CCCO)Cc1cc2cc3c(cc2[nH]c1=O)OCO3 | 4.05% (inactive)
75 | COc1cc(C(CCN2CCCC2)c2c(OC)cc(OC)c3c(-c4ccccc4)cc(=O)oc23)cc(OC)c1OC (stereo not given) | 56.2% (inactive)
76 | COc1ccc(C(CCN2CCN(c3ccccc3)CC2)c2c(OC)cc(OC)c3c(-c4ccccc4)cc(=O)oc23)cc1 (stereo not given) | -5.41% (inactive)
77 | COc1ccc(N2C(=O)NC(NS(=O)(=O)c3ccccc3)(C(F)(F)F)C2=O)cc1 (stereo not given) | -5.61% (inactive)
78 | CNC(=O)COC(=O)c1cc(=O)[nH]c2ccccc12 | -5.4% (inactive)
79 | Cc1c2cnn(CC(=O)Nc3cccc(C(F)(F)F)c3)c(=O)c2c(C)n1Cc1ccccc1F | -1.26% (inactive)
80 | O=C(CN1C(=O)COc2ccccc21)N1CCCC1 | -0.99% (inactive)
81 | O=C(CN1CCOc2ccccc21)N1CCCC1 | -8.18% (inactive)
82 | CC(C)c1ccc(NC2CCCN(C(=O)CCN3CCOCC3)C2)cc1 (stereo not given) | 7.93% (inactive)
83 | O=C(Nc1nc(-c2cc(Cl)sc2Cl)cs1)c1ccccc1 | -8.95% (inactive)
84 | O=C(Nc1nc(-c2cc(Cl)sc2Cl)cs1)c1ccc(Br)s1 | 1.67% (inactive)
85 | CCC1CCCCN1C(=O)c1noc(C(C)C)c1[N+](=O)[O-] (stereo not given) | 3.49% (inactive)
86 | CC12CC3(C)CC(C)(C1)CC(C(N)=O)(C2)C3 | -0.48% (inactive)
87 | COc1ccccc1NC(=O)CSCc1cc(=O)n2ccsc2n1 | 3.56% (inactive)
88 | Cc1ccc(C(C)C)c(OCC(O)CNC2CCCC2)c1 (stereo not given) | 9.04% (inactive)
89 | CCN(CCNCC(O)COCc1ccc(Cl)cc1)c1cccc(C)c1 (stereo not given) | 57% (inactive)
90 | Cc1ccc(S(=O)(=O)Cc2ccc(C(=O)NCCCN3CCN(C)CC3)o2)cc1 | -20.7% (inactive)
91 | O=C(Cn1c2ccc(F)cc2c2nc3n(c(=O)c21)CCS3)N1CCCC1 | -4.92% (inactive)
92 | CCN(CC)S(=O)(=O)c1cccc(-c2csc(C)n2)c1 | -1.32% (inactive)
93 | COc1cc(/C=N\Nc2nncn2N)ccc1OC(C)=O | -2.67% (inactive)
94 | COc1ccc(/C=N/Nc2nnc(C)n2N)cc1OC | 54.6% (inactive)
95 | Cc1cccc(C)c1-n1nnnc1SCSc1nnnn1-c1c(C)cccc1C | -0.17% (inactive)
